Screening results: PubChem, The Scripps Research Institute Molecular Screening Center
TEAD-YAP block = TEAD-YAP interaction inhibition; HEK-TIYL cells, TEAD-Gal4/YAP UAS-luciferase luminescence; hit rate 1.4% among 640,000; AID 1259422; inhibition, % at 9.12 µM; in the data active means inhibition above about 32%;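 further: 0% = median of test compound wells and 100% = reference inhibitor wells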
FBW7 act = activators of human E3 ligase FBW7; Q969H0; AID 1259310; normalized activity (activation), % at 26.1 µM; hit rate 0.13% among 650,000; AlphaScreen FBW7–phospho-cyclin E peptide binding, activator screen; in the data active means normalized activity above about 1.9%;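 further: purified mutant Fbw7 with reduced substrate affinity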
Target sequence (Q969H0 whole entry, looked up): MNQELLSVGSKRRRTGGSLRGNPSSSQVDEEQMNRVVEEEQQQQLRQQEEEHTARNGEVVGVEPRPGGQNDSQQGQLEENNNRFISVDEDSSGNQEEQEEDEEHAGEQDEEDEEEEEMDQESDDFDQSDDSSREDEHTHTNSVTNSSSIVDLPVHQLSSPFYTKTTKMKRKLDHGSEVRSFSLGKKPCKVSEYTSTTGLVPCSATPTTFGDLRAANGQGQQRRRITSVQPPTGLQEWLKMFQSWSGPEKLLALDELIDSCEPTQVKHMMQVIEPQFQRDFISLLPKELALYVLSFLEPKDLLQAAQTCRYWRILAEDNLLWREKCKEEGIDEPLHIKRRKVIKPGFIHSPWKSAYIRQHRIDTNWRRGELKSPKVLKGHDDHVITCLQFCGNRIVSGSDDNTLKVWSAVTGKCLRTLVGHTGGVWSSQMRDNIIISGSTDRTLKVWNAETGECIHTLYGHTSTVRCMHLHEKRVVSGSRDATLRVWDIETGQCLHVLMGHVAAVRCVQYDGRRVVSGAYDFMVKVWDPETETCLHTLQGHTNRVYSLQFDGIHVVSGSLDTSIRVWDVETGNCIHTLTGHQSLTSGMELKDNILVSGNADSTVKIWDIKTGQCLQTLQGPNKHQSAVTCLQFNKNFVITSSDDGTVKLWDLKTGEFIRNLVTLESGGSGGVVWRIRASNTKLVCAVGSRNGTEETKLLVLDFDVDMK
MITF primary = blocks human microphthalmia-associated transcription factor. O75030. AlphaScreen MITF homodimerization, bead proximity signal. inhibition, % at 2.6 µM. hit rate 0.91% among 650,000; in the data active means inhibition above about 50%;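 further: 0% = vehicle wells with protein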
GPR151 ag = activates the human receptor GPR151; hit rate 1% among 650,000; PathHunter beta-arrestin GPR151 cells, luminescence; activation, % at 11.2 µM; Q8TDV0; AID 1508602; in the data active means activation above about 4.9%;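 further: 0% = median of compound wells and 100% = cells with positive control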
Starred values were filed as active, the others as inactive. Compounds with a hit are over-represented: about 3.5% of the library has one in this group of screens.

SMILES | TEAD-YAP block | FBW7 act | MITF primary | GPR151 ag
NS(=O)(=O)c1ccc(NC(=O)c2cc(-c3ccccc3)nc3ccccc23)cc1 | 2 | 1.9* | 19 | -1
COc1cccc(C(=O)Nc2cccc(OC(=O)c3cc(S(=O)(=O)N4CCCCC4)ccc3Cl)c2)c1 | 47* | 0 | 16 | -2
COc1ccccc1N1CCN(C(=O)c2cc(Br)cc(Br)c2)CC1 | 58* | 0 | 15 | 1
NNC(=O)/C(=C/c1cccs1)NC(=O)c1ccccc1Cl | 42* | 1 | 11 | -2
Cc1cc(C)c2sc(NC(=O)c3ccccc3C)nc2n1 | 61* | 0 | -17 | -1
O=C1CSC(c2ccc([N+](=O)[O-])cc2)N1c1c(F)cccc1F (stereo not given) | -3 | 0 | 5 | -1
O=C(O)COc1ccc(/C=C/c2nc3ccccc3s2)cc1 | 72* | 0 | -3 | -8
O=C(Nn1cnnc1)C(=O)c1c(-c2ccccc2)cc2ccccn12 | 9 | 0 | -3 | -1
CCN1CCN(S(=O)(=O)c2c(C)c(C)cc(C)c2C)CC1 | 1 | 0 | -1 | 0
CCCN(C(=O)c1coc(=O)c2ccccc12)c1ccccc1C | 38* | 0 | 1 | -1
O=C(O)CNc1cc(N2CCCCCC2)c2noc3c2c1C(=O)c1ccccc1-3 | 77* | -1 | 61* | -5
Cc1cc(OCC(=O)NNC(=O)CCc2ccccc2)ccc1Br | 6 | 2.3* | 7 | -1
COc1ccc(C2CC(c3cccs3)=NN2C(=O)CSc2nnc(CNC(=O)c3cccs3)n2Cc2ccccc2)cc1 (stereo not given) | 10 | 0 | 15 | 0
CCc1cc2c(cc1O)oc(=O)c1ccccc12 | -10 | -1 | -2 | -1
CSCCNC(=O)CC1C(=O)NCCN1C (stereo not given) | 1 | 0 | -2 | 0
Nc1nc(-c2cccnc2)nn1C(=O)c1ccc(Cl)cc1 | -11 | 0 | 4 | -1
Cc1c(NC(=O)c2cccc(Cl)c2Cl)cccc1-c1nc2ccccc2s1 | 1 | 0 | 9 | 0
COc1ccc(N(C)S(=O)(=O)c2cccc3cccnc23)c(OC)c1 | 39* | 0 | -10 | 0
CCCNC(=O)c1cccc(-c2ccc(N3CCOCC3)nc2)n1 | -4 | 0 | 1 | 0
CCn1ncc(C2=NOC(C(=O)NCc3ccco3)C2)c1C (stereo not given) | 45* | 0 | -20 | 0
Cc1cccc(NC(c2cccc(C)n2)c2ccc3ccc(C)nc3c2O)n1 (stereo not given) | -17 | 0 | 15 | 0
COc1cc(OC)cc(C(=O)N/N=C(\C)CC(=O)NC2CCCCC2)c1 | 60* | 0 | -3 | 0
O=C(N/N=C/c1ccc(F)cc1)c1cccc(NC(=O)c2cccc([N+](=O)[O-])c2)c1 | -19 | 1 | 6 | 1
NC(=O)c1ccccc1Nc1cc(NC(=O)Cc2ccc3c(c2)OCO3)ncc1Cl | 70* | 0 | 11 | 0
Cc1cc(/C=C2\Sc3ccccc3N2C)cc(C)[n+]1CCCn1ccnc1 | -3 | 0 | -1 | -1
SMILES | TEAD-YAP block | FBW7 act | MITF primary | GPR151 ag
CC(=O)Nc1ccc2c(c1)nc(CN1CCCCC1)n2C | 19 | 0 | 12 | 0
Cc1cc(=O)oc2c3c(ccc12)O/C(=C/c1cccc(O)c1)C3=O | 5 | 0 | -4 | -1
Cc1cnc(-c2c(C)noc2C)nc1NCCc1ccc(O)cc1 | -4 | 0 | -6 | 0
Cn1c(=O)cc(N2CCN(c3ccc(F)cc3)CC2)[nH]c1=O | 1 | 0 | -14 | 5
CCc1nnc(NC(=O)CSc2nc3cc4c(cc3cc2C#N)OCCO4)s1 | 3 | 0 | 2 | 0
Oc1c(C(c2ccccn2)N2CCN(c3ccccn3)CC2)ccc2cccnc12 (stereo not given) | -4 | -2 | 83* | -1
Cc1ccccc1-c1nnc(SCC#N)n1C | 3 | 0 | 2 | 0
CC(=O)Nc1ccc(Nc2nc(-c3ccc(C(=O)N4CCN(C)CC4)cc3)nc3c2ncn3C2CCCCC2)cc1 | -14 | 0 | 0 | -1
COc1cccc(C(=O)/C=C/Nc2cc(Cl)ccc2OC)c1 | -34 | 0 | 12 | -3
CCOc1ccc(N2CSC3=C(C#N)C(c4ccco4)CC(=O)N3C2)cc1 (stereo not given) | -11 | 0 | 69* | 1
Cc1cccc(N2CCN(C(=O)c3ccncc3)CC2)c1C | 50* | 0 | 13 | -2
Cc1ccc(C(=O)c2sc3nc(C)ccc3c2N)c(C)c1 | 37* | 0 | -7 | 0
NC(=S)N/N=C/c1cc(Cl)cc(Cl)c1O | 7 | -3 | 37 | 0
Cc1nc(SC2CC(=O)N(c3ccccc3)C2=O)c(C#N)c(C)c1C (stereo not given) | 57* | 1 | 12 | 1
COc1cc(Nc2nccn3c(-c4ccc(N(C)C)cc4)cnc23)cc(OC)c1OC | 55* | -1 | 13 | 3
COCCCNC(=O)CC1C(=O)NCCN1Cc1c(F)cccc1Cl (stereo not given) | 5 | 0 | -5 | 3
COc1ccccc1NC(=O)Cn1cc(C(C)=O)c2ccccc21 | 37* | 0 | -8 | -1
CN(Cc1ccccc1)C1(O)C(=O)Nc2ccc(Cl)cc21 (stereo not given) | 2 | 0 | 7 | 2
Oc1ccc(-c2cnn3ccc(NCc4cccnc4)nc23)cc1 | 35* | 0 | -5 | 0
Cc1ccc2c(NC(=O)c3ccccc3F)noc2n1 | -10 | 0 | -8 | -2
COc1cccc(C(=O)Nn2c(-c3cccc(OC)c3)nc3ccccc3c2=O)c1 | -7 | 0 | -20 | -1
COCCCNC(=O)c1cnn2c(C)c(Cc3ccc(C)cc3)c(C)nc12 | 40* | 0 | 8 | 0
CC(C)n1cnc2c(Nc3ccccc3)nc(Nc3ccc(N4CCOCC4)cc3)nc21 | -24 | 0 | 3 | 1
COc1ccc(NC(=O)c2ccc(S(=O)(=O)N3CCc4ccccc43)cc2)c2ccccc12 | 60* | 0 | -2 | 2
COCCNC(=O)/C(C#N)=C/c1ccc(-c2cc(Cl)ccc2Cl)o1 | -2 | 0 | -6 | -1
SMILES | TEAD-YAP block | FBW7 act | MITF primary | GPR151 ag
N#Cc1ccccc1OCc1ccccc1F | -37 | 1 | 6 | -4
O=C(CSc1ccc(-c2ccc(-n3ccnc3)cc2)nn1)N1CCc2ccccc21 | -17 | 2.3* | -35 | -1
CC(C)n1cnc2c(NCCc3ccc(O)cc3)nc(-c3ccccc3)nc21 | 15 | 0 | 2 | -1
COc1ccc(Nc2ncnc3[nH]ncc23)cc1Cl | -9 | 0 | -14 | -1
CC(C)(C)P(=NC(=S)NNCCO)(N1CCCCCC1)N1CCCCCC1 | 78* | 0 | -6 | 2
COc1cc(-c2nc3ccc(C(=O)NCCc4ccc(C)cc4)cc3nc2-c2cc(OC)c(OC)c(OC)c2)cc(OC)c1OC | 38* | 1 | 22 | 1
CC(C)CCNC(=O)CSc1nc(Nc2ccc3c(c2)OCO3)c2ccccc2n1 | 10 | 1 | 1 | 0
Oc1ccc(Br)cc1/C=N/Nc1ncnc2nc[nH]c12 | 72* | 0 | 75* | -2
c1ccc2sc(Nc3nc4ccccc4s3)nc2c1 | -67 | 0 | -12 | 0
